Measurements as given in the supplement of paper PMC11732987, “Enantioselective OTUD7B fragment discovery through chemoproteomics screening and high-throughput optimisation” (Communications Chemistry, 2025).

Assays:
Test in all cases: log2 ratio of Biotin-Ahx-Ub-VS probe labelling (fragment/DMSO); higher = less target engagement (more negative = stronger competition), active = hit call of the paper (q ≤ 0.05, log2 ratio ≤ -1)
Conditions in all cases: compound concentration: 200 uM; treatment time: 3 h
OTUD6B = target: T1, OTUD6B (UniProt Q8N6M0)
T1 sequence (whole entry): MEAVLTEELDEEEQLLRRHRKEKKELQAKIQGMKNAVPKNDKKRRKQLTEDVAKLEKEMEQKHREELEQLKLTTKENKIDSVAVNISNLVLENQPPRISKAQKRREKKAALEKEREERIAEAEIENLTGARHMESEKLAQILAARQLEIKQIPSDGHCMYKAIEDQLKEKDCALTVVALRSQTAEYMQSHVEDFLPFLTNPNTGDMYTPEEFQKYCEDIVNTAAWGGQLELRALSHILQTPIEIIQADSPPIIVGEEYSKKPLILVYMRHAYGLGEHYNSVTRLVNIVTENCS
Method in brief: (§1)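 The table lists average log2 ratios of fragment over vehicle, from an unpaired t-test on global-median-normalised Spectronaut label-free quantities. Proteins with ≥2 unique peptides were used. Samples were HEK293T lysate (495 µg) treated in triplicate with fragment at 200 µM or vehicle for 3 h, then with Biotin-Ahx-Ub-VS (0.5 µM final) for 1 h, with labelled DUBs NeutrAvidin-enriched and run by diaPASEF LC-MS/MS.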

OTUD7B = target: T2, OTUD7B (UniProt Q6GQQ9)
T2 sequence (whole entry): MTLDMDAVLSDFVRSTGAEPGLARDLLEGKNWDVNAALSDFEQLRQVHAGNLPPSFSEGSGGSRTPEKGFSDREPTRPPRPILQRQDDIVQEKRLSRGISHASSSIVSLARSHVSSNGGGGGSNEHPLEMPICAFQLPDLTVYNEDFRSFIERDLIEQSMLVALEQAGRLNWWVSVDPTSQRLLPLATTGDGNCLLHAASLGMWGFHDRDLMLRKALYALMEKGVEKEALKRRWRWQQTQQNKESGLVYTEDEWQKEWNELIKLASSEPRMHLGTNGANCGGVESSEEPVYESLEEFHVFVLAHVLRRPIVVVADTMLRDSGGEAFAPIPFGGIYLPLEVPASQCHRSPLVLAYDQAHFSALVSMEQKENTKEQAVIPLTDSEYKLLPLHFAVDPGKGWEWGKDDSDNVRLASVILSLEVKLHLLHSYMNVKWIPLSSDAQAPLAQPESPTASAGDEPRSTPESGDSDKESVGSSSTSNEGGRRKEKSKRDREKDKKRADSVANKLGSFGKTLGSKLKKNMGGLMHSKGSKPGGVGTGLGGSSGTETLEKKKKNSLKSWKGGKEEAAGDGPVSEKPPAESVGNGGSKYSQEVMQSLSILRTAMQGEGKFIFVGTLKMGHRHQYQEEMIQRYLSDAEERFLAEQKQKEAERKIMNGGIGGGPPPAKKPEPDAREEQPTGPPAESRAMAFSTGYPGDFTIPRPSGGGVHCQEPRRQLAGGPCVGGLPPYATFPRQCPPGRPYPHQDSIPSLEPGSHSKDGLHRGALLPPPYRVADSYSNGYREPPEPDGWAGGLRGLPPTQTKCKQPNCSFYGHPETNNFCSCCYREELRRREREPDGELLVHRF
Method in brief: as §1

PRPF8 = PRPF8 (UniProt Q6P2Q9)
Method in brief: as §1

PSMD7 = target: T3, PSMD7 (UniProt P51665)
T3 sequence (whole entry): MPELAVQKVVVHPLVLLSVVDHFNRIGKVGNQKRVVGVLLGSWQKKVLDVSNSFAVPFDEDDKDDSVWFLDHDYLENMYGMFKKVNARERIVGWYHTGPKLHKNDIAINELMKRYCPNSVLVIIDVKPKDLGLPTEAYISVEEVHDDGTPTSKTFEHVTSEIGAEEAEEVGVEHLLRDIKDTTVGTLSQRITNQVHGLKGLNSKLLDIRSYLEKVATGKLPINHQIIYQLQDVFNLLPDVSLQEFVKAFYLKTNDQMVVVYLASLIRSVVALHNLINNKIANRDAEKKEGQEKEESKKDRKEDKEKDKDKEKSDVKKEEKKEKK
Method in brief: as §1

UCHL1 = UCHL1 (UniProt P09936)
Chain of UCHL1 (P09936 whole entry, looked up): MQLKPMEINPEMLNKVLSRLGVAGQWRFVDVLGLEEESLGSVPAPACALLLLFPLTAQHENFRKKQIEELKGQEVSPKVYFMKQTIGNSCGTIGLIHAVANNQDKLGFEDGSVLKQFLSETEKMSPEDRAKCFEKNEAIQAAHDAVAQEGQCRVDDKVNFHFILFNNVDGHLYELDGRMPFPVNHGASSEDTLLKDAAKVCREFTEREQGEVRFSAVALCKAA
Method in brief: as §1

UCHL3 = target: T4, UCHL3 (UniProt P15374)
T4 sequence (whole entry): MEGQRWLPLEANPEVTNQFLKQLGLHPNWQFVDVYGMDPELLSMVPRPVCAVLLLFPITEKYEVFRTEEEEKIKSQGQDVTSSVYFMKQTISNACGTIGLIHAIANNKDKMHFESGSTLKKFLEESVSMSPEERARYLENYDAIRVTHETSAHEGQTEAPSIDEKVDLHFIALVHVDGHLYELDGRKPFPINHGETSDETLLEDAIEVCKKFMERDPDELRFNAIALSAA
Method in brief: as §1

UCHL5 = target: T5, UCHL5 (UniProt Q9Y5K5)
T5 sequence (whole entry): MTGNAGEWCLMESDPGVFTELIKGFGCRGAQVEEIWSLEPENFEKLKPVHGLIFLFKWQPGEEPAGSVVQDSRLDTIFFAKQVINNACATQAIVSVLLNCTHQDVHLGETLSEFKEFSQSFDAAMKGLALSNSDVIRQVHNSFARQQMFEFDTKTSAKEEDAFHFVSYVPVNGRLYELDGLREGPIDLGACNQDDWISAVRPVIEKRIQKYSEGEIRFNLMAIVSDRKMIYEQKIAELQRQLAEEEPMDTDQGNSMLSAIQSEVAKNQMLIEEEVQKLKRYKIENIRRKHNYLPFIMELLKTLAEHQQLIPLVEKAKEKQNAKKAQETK
Method in brief: as §1

USP10 = USP10 (UniProt Q14694)
Chain of USP10 (Q14694 whole entry): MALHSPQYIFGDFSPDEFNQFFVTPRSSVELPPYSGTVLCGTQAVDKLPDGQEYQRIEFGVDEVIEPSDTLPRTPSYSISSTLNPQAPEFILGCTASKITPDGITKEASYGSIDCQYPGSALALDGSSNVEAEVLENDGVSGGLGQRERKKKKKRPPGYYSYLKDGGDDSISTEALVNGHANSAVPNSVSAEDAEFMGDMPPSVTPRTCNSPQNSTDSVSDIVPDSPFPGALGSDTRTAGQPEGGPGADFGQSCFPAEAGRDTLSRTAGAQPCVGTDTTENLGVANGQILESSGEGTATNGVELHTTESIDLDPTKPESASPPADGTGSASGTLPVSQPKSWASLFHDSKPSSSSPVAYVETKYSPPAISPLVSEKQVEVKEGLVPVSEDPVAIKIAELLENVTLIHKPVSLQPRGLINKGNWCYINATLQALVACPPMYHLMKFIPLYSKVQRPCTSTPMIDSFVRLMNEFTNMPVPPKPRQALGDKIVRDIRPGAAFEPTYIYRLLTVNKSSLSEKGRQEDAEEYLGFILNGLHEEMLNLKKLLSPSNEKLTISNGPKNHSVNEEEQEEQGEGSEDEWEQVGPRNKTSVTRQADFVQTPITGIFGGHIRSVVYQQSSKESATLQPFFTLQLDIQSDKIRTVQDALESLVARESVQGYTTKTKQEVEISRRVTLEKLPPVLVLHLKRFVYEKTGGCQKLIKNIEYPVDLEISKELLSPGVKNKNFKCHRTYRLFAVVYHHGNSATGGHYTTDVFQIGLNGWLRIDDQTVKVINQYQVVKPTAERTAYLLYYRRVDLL
Method in brief: as §1

USP15 = target: T6, USP15 (UniProt Q9Y4E8)
T6 sequence (whole entry): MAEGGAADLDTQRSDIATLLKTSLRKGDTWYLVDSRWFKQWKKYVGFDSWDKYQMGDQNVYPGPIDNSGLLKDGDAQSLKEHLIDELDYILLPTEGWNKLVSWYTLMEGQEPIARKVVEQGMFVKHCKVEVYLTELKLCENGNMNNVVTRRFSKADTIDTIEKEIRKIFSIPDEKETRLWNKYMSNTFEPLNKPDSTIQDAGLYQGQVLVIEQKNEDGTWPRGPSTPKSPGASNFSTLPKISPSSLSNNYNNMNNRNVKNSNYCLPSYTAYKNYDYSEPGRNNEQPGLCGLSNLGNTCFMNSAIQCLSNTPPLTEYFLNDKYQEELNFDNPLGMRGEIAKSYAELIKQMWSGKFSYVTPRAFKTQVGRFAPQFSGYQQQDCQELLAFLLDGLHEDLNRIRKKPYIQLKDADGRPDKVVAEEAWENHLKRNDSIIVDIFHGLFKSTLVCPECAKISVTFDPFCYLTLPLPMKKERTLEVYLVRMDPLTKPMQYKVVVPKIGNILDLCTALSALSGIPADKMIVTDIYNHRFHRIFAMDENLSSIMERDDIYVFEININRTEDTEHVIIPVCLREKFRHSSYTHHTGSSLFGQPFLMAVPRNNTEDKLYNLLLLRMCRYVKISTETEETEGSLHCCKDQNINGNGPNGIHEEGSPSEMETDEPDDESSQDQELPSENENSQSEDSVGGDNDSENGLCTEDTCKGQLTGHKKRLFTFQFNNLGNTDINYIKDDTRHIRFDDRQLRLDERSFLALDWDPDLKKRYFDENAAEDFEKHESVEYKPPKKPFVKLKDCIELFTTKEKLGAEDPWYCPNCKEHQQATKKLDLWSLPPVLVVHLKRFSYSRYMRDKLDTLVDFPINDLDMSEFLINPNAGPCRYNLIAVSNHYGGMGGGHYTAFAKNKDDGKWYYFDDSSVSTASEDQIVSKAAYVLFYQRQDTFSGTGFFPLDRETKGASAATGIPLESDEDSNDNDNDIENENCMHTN
Method in brief: as §1

USP16 = USP16 (UniProt Q9Y5T5)
Chain of USP16 (Q9Y5T5 whole entry, looked up): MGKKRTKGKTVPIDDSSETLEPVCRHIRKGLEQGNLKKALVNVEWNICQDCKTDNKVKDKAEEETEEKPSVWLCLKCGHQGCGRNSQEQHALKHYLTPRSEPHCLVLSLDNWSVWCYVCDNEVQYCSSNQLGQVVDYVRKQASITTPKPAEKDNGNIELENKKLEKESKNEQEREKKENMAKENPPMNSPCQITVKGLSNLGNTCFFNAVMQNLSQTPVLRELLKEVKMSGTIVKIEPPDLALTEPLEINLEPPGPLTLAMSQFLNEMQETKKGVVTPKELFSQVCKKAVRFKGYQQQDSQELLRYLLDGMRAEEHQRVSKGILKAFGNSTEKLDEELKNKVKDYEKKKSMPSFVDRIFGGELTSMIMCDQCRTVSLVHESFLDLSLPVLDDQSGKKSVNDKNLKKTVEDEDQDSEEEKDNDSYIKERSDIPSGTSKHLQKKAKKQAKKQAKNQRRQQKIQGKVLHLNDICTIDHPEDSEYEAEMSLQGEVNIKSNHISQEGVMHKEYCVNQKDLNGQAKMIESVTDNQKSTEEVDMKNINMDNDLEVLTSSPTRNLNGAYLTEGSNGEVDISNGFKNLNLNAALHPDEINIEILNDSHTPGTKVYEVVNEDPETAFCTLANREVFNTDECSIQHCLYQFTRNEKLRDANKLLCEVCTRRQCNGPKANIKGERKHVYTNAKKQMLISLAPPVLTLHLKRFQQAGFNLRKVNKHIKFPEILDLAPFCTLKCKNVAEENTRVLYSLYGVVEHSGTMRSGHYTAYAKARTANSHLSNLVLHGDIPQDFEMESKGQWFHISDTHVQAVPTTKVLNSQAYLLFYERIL
Method in brief: as §1

Measured: log2 ratio of Biotin-Ahx-Ub-VS probe labelling

O=C(CCl)NC1CCC2(CC1)OCCO2
active: UCHL1 -1.25
inactive: OTUD6B -0.272 | OTUD7B -0.893 | PRPF8 -0.267 | PSMD7 -0.147 | UCHL3 -0.0419 | UCHL5 -0.477 | USP10 -0.165 | USP15 -0.308 | USP16 -0.00437
